Reference: PubChem BioAssay
Calls of active or inactive are those of the source. The rule behind the calls is not given here.

Experiment: inhibitors of Cryptococcus chitosan production, flow cytometry, Cibacron Brilliant Red staining (AID 1347148);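 note: compound exposure lasted three days at 37 degrees C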
Conditions: Cryptococcus neoformans chitosan, active compounds read low; at 10 µM unless noted

Fold fluorescence, inactive:
CCCCC[C@@H](O)/C=C/[C@H]1[C@@H]2C/C(=C/CCCC(=O)O)O[C@@H]2C[C@@H]1O 4.1
CC(=O)O[C@@H]1C(=O)[C@]2(C)C([C@@H](OC(=O)c3ccccc3)[C@@]3(O)C[C@@H](OC(=O)[C@@H](O)[C@H](NC(=O)c4ccccc4)c4ccccc4)C(C)=C1C3(C)C)[C@@]1(OC(C)=O)CO[C@H]1C[C@H]2O (stereo not given in full) 4.34 [at 58.6 µM]
O=C(O)c1ccc(-c2c3nc(c(-c4ccc(C(=O)O)cc4)c4ccc([n-]4)c(-c4ccc(C(=O)O)cc4)c4nc(c(-c5ccc(C(=O)O)cc5)c5ccc2[n-]5)C=C4)C=C3)cc1.[Mn+3] 4.93 [at 57 µM]
CCCCCCCCCCCC[C@H](O)C(=O)O 5.23
C=C[C@@H]1CN2CCC1C[C@H]2[C@H](O)c1ccnc2ccc(OC)cc12 (stereo not given in full) 3.61 [at 154.1 µM]
N#Cc1cc2c(OC[C@@H](O)CN3CCN(C(c4ccccc4)c4ccccc4)CC3)cccc2[nH]1 3.58 [at 107.2 µM]
CCCCOc1cc(C[C@H]2CNC(=O)N2)ccc1OC 8.15 [at 179.6 µM]
O[C@H]1C=C2CCN3Cc4cc5c(cc4C(C23)[C@@H]1O)OCO5 (stereo not given in full) 10.6 [at 174 µM]
Nc1ncnc2c1ncn2[C@@H]1CCCO1 2.55 [at 243.6 µM]
CC(=O)OCO[C@H](c1ccc2ccccc2c1)P(=O)(OCOC(C)=O)OCOC(C)=O 4.04 [at 110 µM]
C=C1CC[C@@H](O)C/C1=C/C=C1\CCC[C@]2(C)[C@@H]1CC[C@H]2[C@@H](C)CCCC(C)(C)O 5.68
CCCCC[C@@H](O)/C=C/[C@H]1[C@H](CCCCCCC(=O)O)[C@H](O)C[C@@H]1O 3.58
CN(C)C[C@H](O)Cn1c2ccc(Br)cc2c2cc(Br)ccc21 6.53 [at 117.3 µM]
CCCCCCCCCCCCCCC[C@H](O)[C@@H](CO)NC(=O)CCCCCCC 6.03
C1CCC[C@H]2CCCN3CC[C@@H](CCCCCC[C@@H]4CCCN5CC[C@@H](CC1)O[C@@H]45)O[C@@H]23 6.06 [at 11.2 µM]
C[S@](=O)c1ccc(-c2nc(-c3ccc(F)cc3)c(-c3ccncc3)[nH]2)cc1 8.78 [at 132.5 µM]
CC(C)=CCC(O)C1=CC(=O)c2c(O)ccc(O)c2C1=O (stereo not given) 6.4 [at 173.4 µM]
CCCCC[C@@H](O)/C=C/[C@H]1[C@H](C/C=C\CCCC(=O)O)[C@@H](O)C[C@@H]1O 4.53
O=C(O)CNC(=O)[C@H](CS)Cc1ccccc1 3.85 [at 197.4 µM]
C=C1O[C@](CO)(n2cnc3c(N)ncnc32)[C@@H](O)[C@H]1O 10.1 [at 179 µM]
CCCCC/C=C\C/C=C\C/C=C\C/C=C\CCCC(=O)O[C@@H](COCCCCCCCCCCCCCCCC)COP(=O)([O-])OCC[N+](C)(C)C 5.54
C[C@@](O)(C(=O)Nc1ccc(S(=O)(=O)c2ccccc2)cc1)C(F)(F)F 5.17 [at 133.9 µM]
COC(=O)C1=C(C)NC(C)=C(C(=O)OCCSc2ccccc2)[C@H]1C 8.74 [at 138.3 µM]
CCCCC[C@@H](O)/C=C/[C@H]1[C@H](CCCCCCC(=O)O)C(=O)C[C@@H]1O 4.03
COc1c(O)c2c(=O)cc(OC)c3c4c(OC)cc(=O)c5c(O)c(OC)c(C[C@H](C)OC(=O)c6ccccc6)c(c(c1C[C@H](C)OC(=O)Oc1ccc(O)cc1)c23)c54 6.48 [at 6.3 µM]
CCCCC[C@@H](O)/C=C/[C@H]1[C@H](CC(=O)CCCCC(=O)O)[C@H](O)C[C@@H]1O 4.59
C[C@H](N)C1CCC(C(=O)Nc2ccncc2)CC1 (stereo not given in full) 2.94 [at 202.1 µM]
CCCCCCOC(=O)C1(O)CC2OC1(C)n1c3ccccc3c3c4c(c5c6ccccc6n2c5c31)C(=O)NC4 (stereo not given) 4.72 [at 9.3 µM]
CC(=O)[C@@H]1[C@@H](C#N)C[C@@H]2[C@H]3CC=C4C[C@H](O)CC[C@@]4(C)[C@@H]3CC[C@]21C 3.64 [at 146.4 µM]
CC(C)[C@@H](O)CC[C@H](C)[C@@H]1CC[C@@H]2[C@H]3CC=C4C[C@H](O)CC[C@@]4(C)[C@@H]3CC[C@]21C 4.41 [at 124.2 µM]
COC(C)(C)CCC[C@H](C)C/C=C/C(C)=C/C(=O)O 5.1
C=C1CC[C@@H](O)C/C1=C/C=C1\CCC[C@]2(C)[C@@H]1CC[C@H]2[C@@H](C)CC[C@H](O)C(C)(C)O 6.63
CCCCCCCCCCCCCCCCCCOC[C@@H](COP(=O)([O-])OCC[N+](C)(C)C)OC(C)=O 3.94
CCCCCCCC/C=C\CCCCCCCCOC[C@@H](COP(=O)([O-])OCC[N+](C)(C)C)OC(C)=O 3.92
COC(=O)C1=C(C)NC(C)=C(C(=O)OCCN(C)Cc2ccccc2)[C@H]1c1cccc([N+](=O)[O-])c1 4.49 [at 104.3 µM]
C/C=C/C/C=C/CCC(=O)[C@@H]1O[C@@H]1C(N)=O 8.37 [at 223.9 µM]
OC[C@@H]1NC[C@H](O)[C@H](O)[C@H]1O 8.15 [at 306.4 µM]
O=C(O)CCC/C=C\C[C@H]1[C@H](/C=C/[C@H](O)COc2cccc(C(F)(F)F)c2)[C@@H](O)C[C@H]1O 4.62
CN=C(NC#N)Nc1ccc(C2=NNC(=O)C[C@@H]2C)cc1 7.2 [at 175.9 µM]
CCCCCCCCCCCCCCCC(=O)OC[C@@H](COP(=O)(O)O)OC(=O)CCCCCCCCCCCCCCC 3.86
